# Results as given in PubChem BioAssay (NCI).
# This is part of a sample that, as a whole, favours compounds with a hit. Of some 83,000 tested, about 20% had one in any assay.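 Cells were grown in 96-well plates and exposed to the test compound at a single concentration for 48 hours; results are reported as percent growth, with values below 10 considered active.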 Values without a mark were called inactive. The source made the active and inactive calls.
# System: CAKI-1 renal
# Test: NCI-60 one-dose screen, 48 h (100 = growth as untreated, 0 = no growth, -100 = all killed)
# Conditions: 10 µM unless noted
row,SMILES,growth
1,CCCCCCC1N=C(N)N=C(N)N1c1cccc(Cl)c1 (centres undefined),100%
2,O=C(O)c1cc2c(s1)C(=O)c1sccc1C2=O,107%
3,N#CCc1cccc2ccccc12,103%
4,COC(=O)C(=[N+]=[N-])C(=O)c1ccc([N+](=O)[O-])o1,104%
5,CCOc1ccc(C(CN2CCOCC2)C(C)=O)cc1OC (centres undefined),-89.9% (active)
6,COc1ccc2c(c1)c(CC(=O)O)c(C)n2C(=O)c1ccc(Cl)cc1,88.1%
7,CC(C)N=C(N)/N=C(\N)Nc1ccc2ccc3ccccc3c2c1,-81.1% (active)
8,CCc1cnc2ccccc2c1/C=C/c1ccc(N(C)C)cc1,51.6%
9,NC(=S)N/N=C\c1nccc2c(C(F)(F)F)cccc12,-2.51% (active)
10,CCC(=O)c1cc([N+](=O)[O-])c(Br)s1,95.8%
11,O=C1/C(=C/c2ccccc2)CCC/C1=C\c1ccccc1,84.3%
12,COc1cc(NCc2ccc3nc(N)nc(N)c3c2C)cc(OC)c1OC (tested in a mixture with another compound),25.4%
13,CCOc1cc(F)c([N+](=O)[O-])cc1[N+](=O)[O-],18.8%
14,CC/C(=C(/CC)c1ccc(O)cc1)c1ccc(O)cc1,45.8%
15,CC(C)c1ccc(C(=O)OC2CCCC2)cc1,98.8%
16,O=C(CBr)c1ccc(OC(=O)c2ccccc2)cc1,100%
17,CN(C)CC(C)(CN(C)C)C(=O)/C=C/c1c(Cl)cccc1Cl,52.7%
18,COc1cc(/C=C/c2ccnc3ccccc23)cc(OC)c1OC,24.3%

row,SMILES,growth
1,Cc1cc(C)c([I+]c2c(C)cc(C)cc2C)c(C)c1,29.2%
2,COc1cc(/C=C/C(=O)CC(=O)/C=C/c2ccc(O)c(OC)c2)ccc1O,64.3%
3,CN(C)c1ccc(C(=C2C=CC(=[N+](C)C)C=C2)c2ccc(N(C)C)cc2)cc1,-27.5% (active)
4,COC(=O)c1ccc(=O)c2nc3/c(=C/O)c(O)cc(=O)c3[nH]c12,21.5%
5,CCCCCCCCCCCC[n+]1ccc2ccccc2c1,40.9%
6,COc1cc([C@@H]2c3cc4c(cc3[C@H](OC3OC5COC(c6ccccc6)OC5C(O)C3O)[C@H]3COC(=O)[C@H]23)OCO4)cc(OC)c1OC (some centres undefined),31%
7,NC(=Nc1nc(-c2ccccn2)cc2ccccc12)c1ccccn1,2.97% (active)
8,CN(C)CCN(C)CC(C)(C)C(=O)/C=C/c1ccc(Cl)c(Cl)c1,-100% [100 µM] (active)
9,CCN(CC)c1ccc(/C=C\C(=O)c2ccc(NC(C)=O)cc2)cc1,54.9%
10,Clc1ccccc1C(c1ccccc1)(c1ccccc1)n1ccnc1,20.6%
11,CCCCOS(=O)(=O)c1ccccc1,93.2%
12,COc1cc(NC(=O)C2=C(C)NC(C)=C(C(=O)Nc3cc(OC)c(Cl)cc3OC)C2c2cccc([N+](=O)[O-])c2)c(OC)cc1Cl,21.4%
13,CCCCCCCCCCCCCCCCCC[S+](C)CC (centres undefined),66.5%
14,CCNc1nnnn1CC,99.4%
15,C[n+]1ccccc1C[n+]1ccccc1,114%
16,NC(=S)N/N=C\c1nccc2c(N)cccc12,-23.9% (active)
17,O=C(O)c1cccc2cccc(-c3c4ccc(=O)c(O)c-4oc4c(O)c(O)ccc34)c12,90.2%

# System: A498 renal
# Test: as above
# Conditions: 10 µM unless noted
row,SMILES,growth
1,CCCCCCC1N=C(N)N=C(N)N1c1cccc(Cl)c1 (centres undefined),83%
2,O=C(O)c1cc2c(s1)C(=O)c1sccc1C2=O,103%
3,N#CCc1cccc2ccccc12,109%
4,COC(=O)C(=[N+]=[N-])C(=O)c1ccc([N+](=O)[O-])o1,69.1%
5,O=C(Nc1cccc(C(F)(F)F)c1)Oc1ccc(Cl)c2cccnc12,78.5%
6,CCOc1ccc(C(CN2CCOCC2)C(C)=O)cc1OC (centres undefined),92.2%
7,COc1ccc2c(c1)c(CC(=O)O)c(C)n2C(=O)c1ccc(Cl)cc1,81.9%
8,CC(C)N=C(N)/N=C(\N)Nc1ccc2ccc3ccccc3c2c1,-73.7% (active)
9,CCc1cnc2ccccc2c1/C=C/c1ccc(N(C)C)cc1,34%
10,CCC(=O)c1cc([N+](=O)[O-])c(Br)s1,87%
11,O=C1/C(=C/c2ccccc2)CCC/C1=C\c1ccccc1,84.6%
12,COc1cc(NCc2ccc3nc(N)nc(N)c3c2C)cc(OC)c1OC (tested in a mixture with another compound),32.9%
13,CCOc1cc(F)c([N+](=O)[O-])cc1[N+](=O)[O-],101%
14,CC/C(=C(/CC)c1ccc(O)cc1)c1ccc(O)cc1,81.4%
15,CC(C)c1ccc(C(=O)OC2CCCC2)cc1,117%
16,O=C(CBr)c1ccc(OC(=O)c2ccccc2)cc1,74.4%
17,CN(C)CC(C)(CN(C)C)C(=O)/C=C/c1c(Cl)cccc1Cl,119%

row,SMILES,growth
1,COc1cc(/C=C/c2ccnc3ccccc23)cc(OC)c1OC,18%
2,Cc1cc(C)c([I+]c2c(C)cc(C)cc2C)c(C)c1,45%
3,COc1cc(/C=C/C(=O)CC(=O)/C=C/c2ccc(O)c(OC)c2)ccc1O,101%
4,CN(C)c1ccc(C(=C2C=CC(=[N+](C)C)C=C2)c2ccc(N(C)C)cc2)cc1,-91% (active)
5,COC(=O)c1ccc(=O)c2nc3/c(=C/O)c(O)cc(=O)c3[nH]c12,1.77% (active)
6,CCCCCCCCCCCC[n+]1ccc2ccccc2c1,77.6%
7,COc1cc([C@@H]2c3cc4c(cc3[C@H](OC3OC5COC(c6ccccc6)OC5C(O)C3O)[C@H]3COC(=O)[C@H]23)OCO4)cc(OC)c1OC (some centres undefined),26.2%
8,CN(C)CCN(C)CC(C)(C)C(=O)/C=C/c1ccc(Cl)c(Cl)c1,-96% [100 µM] (active)
9,CCN(CC)c1ccc(/C=C\C(=O)c2ccc(NC(C)=O)cc2)cc1,71.6%
10,Clc1ccccc1C(c1ccccc1)(c1ccccc1)n1ccnc1,58.7%
11,CCCCOS(=O)(=O)c1ccccc1,128%
12,COc1cc(NC(=O)C2=C(C)NC(C)=C(C(=O)Nc3cc(OC)c(Cl)cc3OC)C2c2cccc([N+](=O)[O-])c2)c(OC)cc1Cl,75.3%
13,CCCCCCCCCCCCCCCCCC[S+](C)CC (centres undefined),63.2%
14,CCNc1nnnn1CC,83.8%
15,C[n+]1ccccc1C[n+]1ccccc1,109%
16,NC(=S)N/N=C\c1nccc2c(N)cccc12,12.2%
17,O=C(O)c1cccc2cccc(-c3c4ccc(=O)c(O)c-4oc4c(O)c(O)ccc34)c12,104%
